High-throughput results as filed in PubChem BioAssay.
Shown are actives, neighbours in structure and some others; about 1.4% of the full set was active somewhere.
eLon inh: inhibitors of E. coli Lon protease, primary screen, biochemical, fluorescence polarization | P0A9M0 | purified E. coli Lon protease | inhibition, % at 7.94 µM | actives 0.42% (n = 360,000); in the data active = inhibition above about 13%, passing the limit was not always enough
MCL1 BIM primary: inhibitors of MCL1 binding to BIM-BH3, primary screen, biochemical, fluorescence polarization; GST-MCL1 / FITC-Bim-BH3 fluorescence polarization; inhibition, % at 10.9 µM; actives 0.68% (n = 320,000); AID 2057, 2009;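 active = inhibition above the mean inhibition of all tested compounds plus 3 SD, set per campaign, cut at about 40% in these data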;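 note: higher means more loss of mP so more displacement of Bim peptide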
GLD-1 TGE inh: GLD-1/TGE RNA complex disruptors, primary screen, biochemical, fluorescence polarization; purified GLD-1 + fluorescein TGE RNA; inhibition, % at 5.96 µM; actives 0.44% (n = 320,000); AID 2280, 2010;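 active = percent inhibition above a per-plate cutoff, the plate mean of test compounds plus 3 SD, cut at about 30% in these data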
Target sequence (Q17339 whole entry, looked up): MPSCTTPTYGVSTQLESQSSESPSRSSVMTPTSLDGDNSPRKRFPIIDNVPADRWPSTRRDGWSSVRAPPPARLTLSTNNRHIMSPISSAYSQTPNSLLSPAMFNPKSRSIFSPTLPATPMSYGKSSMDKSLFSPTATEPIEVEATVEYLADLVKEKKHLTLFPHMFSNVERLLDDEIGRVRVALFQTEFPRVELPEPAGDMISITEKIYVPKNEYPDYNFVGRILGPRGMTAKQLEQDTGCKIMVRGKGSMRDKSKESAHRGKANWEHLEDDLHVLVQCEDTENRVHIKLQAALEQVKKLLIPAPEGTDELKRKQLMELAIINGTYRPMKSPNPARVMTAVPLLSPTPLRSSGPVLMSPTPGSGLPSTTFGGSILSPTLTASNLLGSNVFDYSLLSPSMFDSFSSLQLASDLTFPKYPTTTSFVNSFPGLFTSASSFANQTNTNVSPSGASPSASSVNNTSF
Bcl-xL primary: inhibitors of human Bcl-xL, primary screen, biochemical, fluorescence polarization, HTS; AID 2129, 2009; actives 0.7% (n = 320,000); inhibition, % at 10.9 µM; GST-Bcl-xL / FITC-Bim BH3 peptide fluorescence polarization;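 active = inhibition above the mean of all tested compounds plus 3 SD, cutoff set per campaign, cut at about 30% in these data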;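 note: inhibitors lower millipolarization by displacing the labeled peptide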
MEX-5 binding: MEX-5 zinc finger RNA-binding disruptors – biochemical, C. elegans, fluorescence polarization, MLPCN library, primary screen; Zinc finger protein mex-5 (Caenorhabditis elegans), Q9XUB2; MEX-5/FITC-TCR2 RNA binding; hits give low values; activity score (negative = inhibition of binding), % at 10 µM; actives 0.38% (n = 300,000);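 active = inhibition past about -25% in most replicates, and total fluorescence under double the plate's negative control median, limit read from the data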
E coli Lon conf: E. coli Lon protease inhibitor retest, confirmation, biochemical, fluorescence polarization; actives 31% (n = 1,400); shares compounds with eLon inh; AID 602230, 2012; purified E. coli Lon; inhibition, % at 7.94 µM; in the data active = inhibition above about 16%
A number is an active result; i = inactive; ? = inconclusive; nt = not tested or not shown; + = active, no number.

SMILES | eLon inh | MCL1 BIM primary | GLD-1 TGE inh | Bcl-xL primary | MEX-5 binding | E coli Lon conf
C=CC[C@H](CC(=O)N(CCO)Cc1ccccc1)C(=O)N[C@@H](COC(=O)[C@@H](CC=C)CC(=O)OC(C)(C)C)Cc1c[nH]c2ccccc12 | 21 | nt | i | nt | nt | i
COc1ccc(C(=O)CSc2ncn[nH]2)cc1OC | 21 | i | i | i | i | i
Cc1ccc(-n2cc(CNCCN3CCOC3=O)c(-c3cccc(C)c3)n2)cc1 | 16.0 | i | i | i | i | i
CC(=O)C1=C(O)C(=O)N(c2ccc(Br)cc2)C1c1ccc(Br)cc1 (stereo unspecified) | 30 | i | i | i | i | i
OCc1ccccc1-c1cccc2nccn12 | 70 | nt | nt | nt | nt | i
COc1ccccc1S(=O)(=O)N(C)C[C@@H]1OCc2cn(nn2)CCCC(=O)N([C@H](C)CO)C[C@H]1C | i | nt | nt | nt | nt | nt
COc1ccc(CCNC(=O)CCNC(=O)c2ccco2)cc1OC | 22 | i | i | i | i | i
CSc1ccc(OC2(C)CCN(Cc3ccc(C(C)C)cc3)C2)cc1 (stereo unspecified) | i | nt | nt | nt | nt | nt
CCOC(=O)c1c(C)oc2c1c(C=NCCO)c(O)c1ccccc12 | 25 | nt | nt | nt | i | 20
CCN(CC)S(=O)(=O)c1ccc(N2CCOCC2)c(NC(=O)CN2C(=O)NC3(CCCC3)C2=O)c1 | i | nt | nt | nt | nt | nt
Cc1ccccc1OCC(=O)OCC(=O)Nc1ccc(Cl)cn1 | i | i | i | i | nt | nt
COc1ccc(CCNC(=O)C(C)SCc2ccccc2)cc1 (stereo unspecified) | 19 | i | i | i | i | i
O=CNCc1nc2ccccc2n1CCc1ccccc1 | i | i | i | i | i | nt
COc1cc2ccnc(Cc3cccc(OC)c3OC)c2cc1OC | i | i | i | i | i | nt
c1ccc2c(-c3cccc4nccn34)cncc2c1 | i | nt | nt | nt | nt | nt
NS(=O)(=O)c1ccc(N/N=C/c2ccc(O)c(O)c2O)c([N+](=O)[O-])c1 | 21 | nt | nt | nt | nt | 38
Cc1c(C(=O)NCc2ccc3c(c2)cc(C)n3C)cccc1[N+](=O)[O-] | 31 | i | i | i | i | i
OC(c1ccccc1)(c1nc(-c2ccc(Cl)cc2)cs1)C(F)(F)F (stereo unspecified) | i | nt | nt | nt | nt | nt
CCN(CC(=O)NCc1cccs1)C(=O)c1ccc(S(=O)(=O)Nc2ccccc2)cc1 | i | i | i | i | i | nt
C[C@@H]1CN([C@H](C)CO)C(=O)CCCn2nncc2CO[C@H]1CN(C)Cc1ccc2c(c1)OCCO2 | i | nt | nt | nt | nt | nt
Cc1cc(NC(=O)COC(=O)c2cc(S(=O)(=O)N3CCOCC3)ccc2N2CCCCC2)no1 | 54 | i | i | i | i | i
CCc1ccc(NC(=O)N(CCN2CCOCC2)Cc2ccc3c(c2)CCCN3CC)cc1 | i | i | i | i | i | nt
C[C@H](NC(=O)C1CC(=O)N(c2ccc3c(c2)OCCO3)C1)C(=O)NC1CCCC1 (stereo partly specified) | i | i | i | i | i | nt
Cc1cccc(S(=O)(=O)N2CN(Cc3ccco3)c3nc4ccccc4nc32)c1 | 59 | i | i | i | i | i
CCN(CC)c1ccc2ccc(=O)oc2c1 | i | i | i | i | i | nt
SMILES | eLon inh | MCL1 BIM primary | GLD-1 TGE inh | Bcl-xL primary | MEX-5 binding | E coli Lon conf
OC(c1ccc(F)cc1)c1nc(-c2ccc(Cl)cc2)cs1 (stereo unspecified) | i | nt | nt | nt | nt | nt
O=C(NCCOC(=O)c1ccc(Cl)cc1)c1cccnc1 | 16 | i | i | i | i | i
CCN(CC)S(=O)(=O)c1ccc2nnn(OCC(=O)Nc3cccc(C#N)c3)c2c1 | 18 | i | i | i | i | i
CN(C)Cc1csc(NC(=O)Nc2ccccc2Oc2ccccc2)n1 | 86.2 | nt | nt | nt | nt | i
CCOC(=O)N1CCN(C(=O)CSc2ccc3nnc(-c4ccccn4)n3n2)CC1 | i | i | i | i | i | nt
CC(=O)[C@@]1(O)Cc2c(O)c3c(c(O)c2[C@H](O[C@H]2C[C@H](N)[C@H](O)[C@H](C)O2)C1)C(=O)c1ccccc1C3=O | + | nt | nt | nt | nt | +
c1ccc(Nc2nc(-c3ccccc3)ns2)cc1 | i | i | i | i | i | nt
CC(=O)c1cc(-c2ccccc2)[nH]c1N1CCOCC1 | 63.5 | i | i | i | i | i
COc1cccc2c1C(=O)c1c(O)c3c(c(O)c1C2=O)CC(O)(C(C)=O)CC3OC1CC(N(C)C)C(O)C(C)O1 (stereo unspecified) | + | nt | nt | nt | nt | +
CC(C)Cn1c(NCCN(C)C)nc2c1c(=O)[nH]c(=O)n2C | 24 | i | i | i | i | i
C[C@@H]1CN([C@@H](C)CO)C(=O)CCCn2nncc2CO[C@H]1CN(C)Cc1ccc2c(c1)OCCO2 | i | nt | nt | nt | nt | nt
O=C(c1cnc(Cc2c[nH]c3ccccc23)c(I)c1)N1CCCCC1 | i | nt | nt | nt | nt | nt
O=C(Cc1cccc(NC(=O)C2CCN(S(=O)(=O)c3cccc([N+](=O)[O-])c3)CC2)c1)Nc1cccc(C(=O)N2CCCCC2)c1 | i | nt | nt | nt | nt | nt
CCN1CCN(C(=O)Cn2nc(C)c3sc4ccccc4c3c2=O)CC1 | 21 | i | i | i | i | i
O=C(COC(=O)c1ccccc1C(=O)OCC(=O)NCCc1c[nH]c2ccccc12)NCCc1c[nH]c2ccccc12 | 32 | i | i | i | i | i
O=C1C(=O)C(Cl)=C(Cl)C(Cl)=C1Cl | 40 | nt | nt | nt | nt | 51
COc1ccc(C)cc1NC(=O)CCS(=O)(=O)c1cc2c(cc1Cl)NC(=O)CO2 | i | i | i | i | i | nt
COc1cc(C2c3sc(=O)[nH]c3SC3C(=O)N(c4ccc(Br)cc4)C(=O)C32)ccc1O (stereo unspecified) | i | i | i | i | i | nt
CCOC(=O)C1CCN(c2nc3cc(OC)ccc3cc2C#N)CC1 | i | i | i | i | i | nt
CCOC(=O)/C(C#N)=C(C)/C=C1\Sc2ccccc2N1CC | 42.2 | i | i | i | ? | i
COC(=O)c1ccc(OC(=O)/C=C/c2ccco2)cc1 | i | i | i | i | i | nt
COc1cccc2c1C(=O)c1c(O)c3c(c(O)c1C2=O)C[C@@](O)(C(=O)CO)C[C@@H]3OC1CC(N)C(O)C(C)O1 (stereo partly specified) | + | nt | nt | nt | nt | +
CCN1/C(=C/c2ccc3cc(C)cc(C)c3[n+]2CC)Sc2cc(C)ccc21 | i | nt | nt | nt | nt | nt
COc1cc(/C=C2\CCCc3c2nc2ccccc2c3C(=O)O)cc(Br)c1O | i | i | i | i | i | nt
CSc1ccc(CN2CCC(N3CCC(C(=O)NC4CC4)CC3)CC2)cc1 | i | nt | nt | nt | nt | nt
O=C(Nc1cccc(Cl)c1)Nn1cnnc1 | 104.0 | i | i | i | i | i
N#CC1=C(N)Oc2ccc3ccc(O)cc3c2C1c1ccsc1 (stereo unspecified) | + | nt | nt | nt | -47 | +
